Pf Dd2 growth: blocks in vitro growth of P. falciparum Dd2 | P. falciparum Dd2 growth, SYBR Green, 72 h | Potency, µM (series often up to 28.9 µM), without a hit: top-dose activity, negative = inhibition, hits mostly inhibitors | 4.3% of 120,000 active; active = well fitted inhibition curve with a large enough effect;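 note: plate controls were DMSO vehicle for no effect and reference drug for full effect; nearly all actives have a fitted effect of over 65% in size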
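Readout: SYBR Green fluorescence, 485 nm excitation, 535 nm emission, after ~16 h lysis at 37C. Before that, Dd2-infected red cells (2.5% hematocrit) grew 72 h with compound, 29 uM top final concentration.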
* hit, by the source's call; i = inactive; [ ] = remark or other dose. Many of the other results were omitted from the sample, so hits are more common in it than they were. Potency is the fitted concentration of half-maximal effect.

SMILES	Pf Dd2 growth
COc1ccc(N2CCN(C(=O)c3cc4c(=O)n(Cc5ccccc5)ccc4nc3C)CC2)cc1	-16.3%
CCOC(=O)N1CCN(Cc2cccc(OCC(O)CN3CCOCC3)c2)CC1 (centres undefined)	0.7%
Cc1ccsc1C(=O)NC1CCCN(c2cc(N(C)C)ncn2)C1 (centres undefined)	65.4%[5.79 µM]
COc1ccc(C(=O)NC2CCCN(c3cc(-c4ccc(Cl)cc4)[nH]n3)C2)c(C)c1 (centres undefined)	i
CCc1ccc(NC(=O)c2ccc(F)c(S(=O)(=O)N3CCC(C)CC3)c2)cc1	-17.7%
COc1ccccc1N1CCN(C(=O)c2c(C)oc3ncn(CC(C)C)c(=O)c23)CC1	8.4%
Clc1ccc(CCNc2nc3ccccc3c3nc(-c4ccccc4)nn23)cc1	5.6%
COc1ccc(C)cc1NC(=O)CN1C(=O)NC(c2ccc(C)cc2)C2=C1COC2=O (centres undefined)	-9.5%
CCN1c2cc(C(=O)NCc3ccc(C)cc3)ccc2C(=O)N2CCCCCC21 (centres undefined)	-9.0%
CNC(=O)c1ccc2c(c1)OCCN(c1ccccc1)C2	i
NC(=O)C1CCN(CC[C@H]2CN(C(=O)NC3CCCCC3)CC[C@H]2CC(=O)O)CC1	15.1%[44.1 µM]
COCCCNC(=O)c1ccc(Cn2c(=O)c3ccccc3n(Cc3ccc(Cl)cc3)c2=O)cc1	-18.3%
CCOc1ccc(CNC(=O)c2cc(=O)[nH]c3ccc(S(=O)(=O)N4CCCC4)cc23)cc1	4.6%
Cc1cccc(OCC2(CNC3CCOCC3)C[C@@H](O)[C@@H](O)C2)n1 (some centres undefined)	-13.7%[44.1 µM]
COCCc1nncn1C1CCN(S(=O)(=O)c2ccc(F)c(Cl)c2)CC1	6.5%
CCOc1ccc(NC(=O)CN(C)S(=O)(=O)c2ccc3c(c2)c(=O)n(C)c(=O)n3C)cc1	i
CC(C)CN(CC(C)C)CC(O)Cn1cc(/C=C/C(=O)c2ccccc2)c2ccccc21 (centres undefined)	2.51µM*
CN(C(=O)Cn1cccc1-c1nc(-c2ccc(F)cc2)no1)c1ccccc1	-3.3%
CCCC(=O)NCCc1nc2ccccc2n1Cc1c(F)cccc1Cl	-21.2%
CCOC(=O)c1c(C)oc2nc(C)nc(Nc3cccc(OC)c3)c12	-8.7%
COc1cccc(C(=O)Nc2ccc(S(=O)(=O)N(Cc3ccccc3)c3ccccc3)cc2)c1	47.9%
CC(C)C(O)C1CCN(c2nccc(-c3cc(C(=O)O)ccn3)n2)CC1 (centres undefined)	14.5%
Cc1ccc(C(=O)N2CCC(OC3CCN(Cc4ccccc4)CC3)CC2)cc1	8.91µM*
O=C(c1ccoc1)N1CCCC(n2cc(-c3nc(C4CC4)no3)nn2)C1 (centres undefined)	-7.3%
COCCOC1CN(C2CCN(C(=O)c3ccc(C)nc3)CC2)C12CCCCC2 (centres undefined)	i
SMILES	Pf Dd2 growth
CCCn1ccnc1-c1c(-c2ccccc2)ncn1CCCC(=O)OC	1.2%
Cc1cccc(NC(=O)CSc2nc(-c3cccc(C)c3)nc3c2Cc2c(CO)cnc(C)c2O3)c1	8.91µM*
COC(=O)c1cc(NC(=O)c2cc3sccc3n2Cc2ccc(Cl)cc2)cc(C(=O)OC)c1	11.2µM*
C[C@H]1[C@@H]2[C@@H](O)C([C@H](C)C(=O)NC3CCCCC3)CC[C@@]2(C)CC[C@@H]1NC(=O)Cc1ccccc1 (some centres undefined)	i
CCC(=O)N1Cc2ccccc2CC2(CCN(CCc3ccc(C)cc3)CC2)C1	8.91µM*
CCn1ccc2cc(S(=O)(=O)N3CCCN(C(=O)Nc4ccc(C)cc4)CC3)ccc21	i
COc1cccc(NC(=O)c2sc3nc(C)c(C(=O)Nc4ccc(C)cc4C)c(-c4ccccc4Cl)c3c2N)c1	1µM*
COc1cc(OC)c(NC(=O)Cn2c(=O)cc(C)c3c(C)nn(-c4ccc(C)cc4)c32)cc1Cl	15.4%
Cc1ccc(C(CC(=O)N2CCc3ccccc3C2)c2cn(C)c3ccccc23)cc1 (centres undefined)	i
CC(C)C(=O)N1CC(Oc2ccccc2-c2nc(C3CC3)no2)C1	7.4%
CCc1ccccc1NC(=O)CSc1ncc2c(n1)-c1ccccc1N(C)S2(=O)=O	i
Fc1ccccc1-c1nnc([C@H]2CCN(Cc3ccccc3)C2)o1	i
CCCc1nnc(NC(=O)Cn2nc3c(cc2=O)CCCCC3)s1	-8.1%
COCC(=O)NCc1nc(-c2cccc(F)c2)c(-c2ccccn2)[nH]1	5.0%
O=C(COc1ccccc1)NC1CCc2nnc(C3CC3)n2CC1 (centres undefined)	15.5%
COC(=O)[C@H](Cc1ccc(OC)cc1)NC(=O)[C@H]1CN(S(=O)(=O)c2ccccc2)CCN1C(=O)NC1CCCCC1	11.2µM*
CCc1cccc(NC(c2ccccc2)c2nnc(-c3ccccc3F)o2)c1 (centres undefined)	11.2µM*
Cc1ccc(CNC(=O)c2ccc(-n3cnc4cccnc43)cc2)cc1	i
COCCN1CC(CO)C2(CCN(Cc3ccc(F)c(OC)c3)CC2)C1 (centres undefined)	-30.0%
CCC1=C(C(=O)OC)C(c2cccc(F)c2)N2C(CC(=O)NCc3cccc(F)c3)=CSC2=N1 (centres undefined)	2.51µM*
CC(C)C[C@@H]1N[C@H](C(=O)NCc2ccccc2)Cc2c[nH]c3cccc1c23	i
